# From PubChem BioAssay AID1159580 (chemical genetic matrix, 2015)
# The campaign covered roughly 5,500 compounds. About 2,000 (36%) were called active. Not shown: some 18% with an inconclusive outcome. Some of the results follow. Unmarked numbers belong to inactive results. Cut-off read from the data, not from the text of the source: active = normalized growth mostly below about 0.91 (no sharp cut-off); inconclusive = no clear call, values can overlap the other calls; inactive = mostly above about 0.92.
# Assay: chemical genetic growth profiling, strain panel (AID 1159580);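 note: tested at 20 µM; growth read once vehicle control cultures reached saturation at 30 °C; 1 = growth at the plate median or of vehicle wells; lower values mean less growth of the strain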
# Details: S. cerevisiae deletion strains, growth OD
structure (smiles),measurement,setting,value
CC(=O)[C@H]1CCC2C3CC=C4C[C@@H](OC(=O)CCC(=O)O)CC[C@]4(C)C3CC[C@@]21C (stereo not given in full),normalized growth,"locus YAL021C, strain ccr4, stronger effect = lower value",0.975
same,normalized growth,"locus YAL026C, strain drs2, stronger effect = lower value",0.913
same,normalized growth,"locus YAL030W, strain snc1, stronger effect = lower value",0.969
same,normalized growth,"locus YBL061C, strain skt5, stronger effect = lower value",0.964
same,normalized growth,"locus YBR009C, strain hhf1, stronger effect = lower value",0.899 (active)
same,normalized growth,"locus YBR023C, strain chs3, stronger effect = lower value",0.96
same,normalized growth,"locus YBR171W, strain sec66, stronger effect = lower value",0.898
same,normalized growth,"locus YBR231C, strain swc5, stronger effect = lower value",0.975
same,normalized growth,"locus YBR279W, strain paf1, stronger effect = lower value",0.961
same,normalized growth,"locus YCL011C, strain gbp2, stronger effect = lower value",0.957
same,normalized growth,"locus YCL016C, strain dcc1, stronger effect = lower value",0.965
same,normalized growth,"locus YCL061C, strain MRC1, stronger effect = lower value",0.962
same,normalized growth,"locus YCL069W, strain vba3, stronger effect = lower value",0.983
same,normalized growth,"locus YCR088W, strain abp1, stronger effect = lower value",0.966
same,normalized growth,"locus YDL005C, strain med2, stronger effect = lower value",0.941
same,normalized growth,"locus YDL040C, strain nat1, stronger effect = lower value",0.973
same,normalized growth,"locus YDR001C, strain nth1, stronger effect = lower value",0.971
same,normalized growth,"locus YDR069C, strain doa4, stronger effect = lower value",0.966
same,normalized growth,"locus YDR137W, strain rgp1, stronger effect = lower value",0.556 (active)
same,normalized growth,"locus YDR159W, strain sac3, stronger effect = lower value",0.943
same,normalized growth,"locus YDR195W, strain ref2",1.03
same,normalized growth,"locus YDR297W, strain sur2, stronger effect = lower value",0.95
same,normalized growth,"locus YDR334W, strain swr1, stronger effect = lower value",0.989
same,normalized growth,"locus YDR335W, strain msn5, stronger effect = lower value",0.977
same,normalized growth,"locus YDR392W, strain spt3, stronger effect = lower value",0.466 (active)
same,normalized growth,"locus YEL003W, strain gim4, stronger effect = lower value",0.968
same,normalized growth,"locus YEL037C, strain rad23, stronger effect = lower value",0.972
same,normalized growth,"locus YEL061C, strain CIN8 (second series), stronger effect = lower value",0.97
same,normalized growth,"locus YER015W, strain faa2, stronger effect = lower value",0.985
same,normalized growth,"locus YER016W, strain bim1, stronger effect = lower value",0.969
same,normalized growth,"locus YER111C, strain swi4, stronger effect = lower value",0.953
same,normalized growth,"locus YER155C, strain BEM2 (second series), stronger effect = lower value",0.842 (active)
same,normalized growth,"locus YFR010W, strain ubp6, stronger effect = lower value",0.966
same,normalized growth,"locus YGL167C, strain pmr1, stronger effect = lower value",0.928
same,normalized growth,"locus YGL173C, strain kem1, stronger effect = lower value",0.898 (active)
same,normalized growth,"locus YGL227W, strain vid30, stronger effect = lower value",0.973
same,normalized growth,"locus YGL240W, strain doc1, stronger effect = lower value",0.939
same,normalized growth,"locus YGL253W, strain hxk2, stronger effect = lower value",0.971
same,normalized growth,"locus YHR013C, strain ard1, stronger effect = lower value",0.941
same,normalized growth,"locus YHR027C, strain rpn1, stronger effect = lower value",0.978
same,normalized growth,"locus YHR030C, strain SLT2, stronger effect = lower value",0.997
same,normalized growth,"locus YHR079C, strain IRE1, stronger effect = lower value",0.974
same,normalized growth,"locus YHR142W, strain chs7, stronger effect = lower value",0.932
same,normalized growth,"locus YJL092W, strain hpr5, stronger effect = lower value",0.966
same,normalized growth,"locus YJL095W, strain BCK1 (second series), stronger effect = lower value",0.971
same,normalized growth,"locus YJL095W, strain BCK1, stronger effect = lower value",0.913
same,normalized growth,"locus YJL115W, strain asf1, stronger effect = lower value",0.99
same,normalized growth,"locus YJL129C, strain trk1, stronger effect = lower value",0.804 (active)
same,normalized growth,"locus YJL154C, strain vps35, stronger effect = lower value",0.988
same,normalized growth,"locus YJL164C, strain tpk1, stronger effect = lower value",0.955
same,normalized growth,"locus YJL166W, strain qcr8, stronger effect = lower value",0.929
same,normalized growth,"locus YJL187C, strain SWE1, stronger effect = lower value",0.968
same,normalized growth,"locus YJR066W, strain TOR1, stronger effect = lower value",0.942
same,normalized growth,"locus YKL160W, strain elf1, stronger effect = lower value",0.951
same,normalized growth,"locus YKR026C, strain gcn3, stronger effect = lower value",0.962
same,normalized growth,"locus YKR091W, strain srl3, stronger effect = lower value",0.968
same,normalized growth,"locus YLL001W, strain dnm1, stronger effect = lower value",0.948
same,normalized growth,"locus YLL026W, stronger effect = lower value",0.974
same,normalized growth,"locus YLL041C, strain sdh2, stronger effect = lower value",0.985
same,normalized growth,"locus YLR027C, strain aat2, stronger effect = lower value",0.978
same,normalized growth,"locus YLR113W, strain HOG1, stronger effect = lower value",0.855
same,normalized growth,"locus YLR221C, strain rsa3, stronger effect = lower value",0.967
same,normalized growth,"locus YLR258W, strain gsy2, stronger effect = lower value",0.956
same,normalized growth,"locus YLR262C, strain YPT6 (second series), stronger effect = lower value",0.57 (active)
same,normalized growth,"locus YLR320W, strain mms22, stronger effect = lower value",0.796 (active)
same,normalized growth,"locus YLR342W, strain FKS1, stronger effect = lower value",0.955
same,normalized growth,"locus YLR357W, strain rsc2, stronger effect = lower value",0.989
same,normalized growth,"locus YLR370C, strain arc18, stronger effect = lower value",0.942
same,normalized growth,"locus YLR384C, strain iki3, stronger effect = lower value",0.97
same,normalized growth,"locus YML120C, strain ndi1, stronger effect = lower value",0.9 (active)
same,normalized growth,"locus YMR058W, strain fet3, stronger effect = lower value",0.963
same,normalized growth,"locus YMR125W, strain sto1, stronger effect = lower value",0.938
same,normalized growth,"locus YMR129W, stronger effect = lower value",0.968
same,normalized growth,"locus YMR205C, strain PFK2, stronger effect = lower value",0.822 (active)
same,normalized growth,"locus YMR231W, strain pep5, stronger effect = lower value",0.975
same,normalized growth,"locus YNL071W, strain lat1, stronger effect = lower value",0.845 (active)
same,normalized growth,"locus YNL183C, strain NPR1, stronger effect = lower value",0.927
same,normalized growth,"locus YNL209W, strain ssb2, stronger effect = lower value",0.969
same,normalized growth,"locus YNL248C, strain rpa49, stronger effect = lower value",0.988
same,normalized growth,"locus YNL322C, strain KRE1 (second series), stronger effect = lower value",0.969
same,normalized growth,"locus YNR049C, strain mso1, stronger effect = lower value",0.973
same,normalized growth,"locus YOR001W, strain rrp6, stronger effect = lower value",0.952
same,normalized growth,"locus YOR070C, strain gyp1, stronger effect = lower value",0.959
same,normalized growth,"locus YOR080W, strain dia2, stronger effect = lower value",0.95
same,normalized growth,"locus YOR083W, strain WHI5, stronger effect = lower value",0.974
same,normalized growth,"locus YOR106W, strain vam3, stronger effect = lower value",0.953
same,normalized growth,"locus YOR231W, strain MKK1, stronger effect = lower value",0.961
same,normalized growth,"locus YOR265W, strain rbl2, stronger effect = lower value",0.981
same,normalized growth,"locus YOR270C, strain vph1, stronger effect = lower value",0.91
same,normalized growth,"locus YOR290C, strain snf2, stronger effect = lower value",0.908
same,normalized growth,"locus YPL051W, strain arl3, stronger effect = lower value",0.973
same,normalized growth,"locus YPL078C, strain atp4, stronger effect = lower value",0.956
same,normalized growth,"locus YPL106C, strain sse1, stronger effect = lower value",1
same,normalized growth,"locus YPL240C, strain hsp82, stronger effect = lower value",0.971
same,normalized growth,"locus YPL256C, strain CLN2, stronger effect = lower value",0.991
